Active and inactive are the calls of the source. Rule for the calls: active = hit-call score of the fitted dose curve at least 0.9, where 1 is the maximum; inactive = score below 0.9.
Assays:
[1] = APR_HepG2_CellCycleArrest_1hr: Apredica 1-hour HepG2 Assay for Cell Cycle Arrest (AID 2282666); conditions: high-content imaging, actives raise or lower the signal
Summary of the method: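 HepG2 cells exposed for 1 h to 0.39–200 uM compound (0.5% DMSO). Fixed, Hoechst-stained nuclei imaged by ArrayScan; DNA content quantified by Cell Cycle analysis; bidirectional fit against DMSO.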

[2] = APR_HepG2_CellLoss_1hr: Apredica 1-hour HepG2 Assay for Cell Loss (AID 2282668); conditions: high-content imaging;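 note: curves fitted both ways against DMSO so gain or loss of cells counts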
Summary of the method: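 HepG2 cells were treated for 1 h with compound at 0.39–200 uM, in duplicate, in 0.5% DMSO. After formaldehyde fixation, Hoechst 33342-stained nuclei were imaged on an ArrayScan to count cells. Data were fitted bidirectionally versus DMSO.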

[3] = APR_HepG2_MicrotubuleCSK_1hr: Apredica 1-hour HepG2 Assay for Microtubule CSK Stabilty (AID 2282669); conditions: HepG2 microtubule cytoskeleton imaging, actives raise or lower the signal
Summary of the method: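 HepG2 cells exposed 1 h to 0.39–200 uM compound (0.5% DMSO, duplicates), then formaldehyde-fixed, permeabilized and immunostained for alpha-tubulin with Hoechst nuclei. Imaged by ArrayScan high-content analysis; bidirectional fit versus DMSO.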

[4] = APR_HepG2_NuclearSize_1hr: Apredica 1-hour HepG2 Assay for Nuclear Size (AID 2282670); conditions: high-content imaging, actives raise or lower the signal
Summary of the method: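 HepG2 cells dosed 1 hr with 0.39–200 uM compound (0.5% DMSO), formaldehyde-fixed, Hoechst 33342-stained and imaged at 20x; nuclear diameter from nuclear stain, fitted bidirectionally against DMSO.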

[5] = APR_HepG2_MitoticArrest_1hr: Apredica 1-hour HepG2 Assay for Mitotic Arrest (AID 2282672); conditions: high-content imaging, actives raise or lower the signal
Summary of the method: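 HepG2 cells exposed 1 hr to compounds at 0.39–200 uM (0.5% v/v DMSO final), then fixed in 3.7% formaldehyde and immunostained for phospho-histone H3 with Hoechst 33342. Mitotic arrest scored by automated fluorescence imaging, fitted bidirectionally versus DMSO.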

[6] = APR_HepG2_MitoMass_1hr: Apredica 1-hour HepG2 Assay for Mitochondrial Mass (AID 2282674); conditions: high-content imaging, actives raise or lower the signal
Summary of the method: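 HepG2 cells dosed 1 hr with 0.39-200 uM compound (0.5% DMSO), duplicate wells. Mitochondria stained with 250 nM MitoTracker Red CMXRos for 30 min before formaldehyde fixation, imaged at 20x by ArrayScan; bidirectional fit versus DMSO.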

[7] = APR_HepG2_CellCycleArrest_24hr: Apredica 24-hour HepG2 Assay for Cell Cycle Arrest (AID 2282905); conditions: imaging, actives raise or lower the signal;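 note: cell cycle arrest scored as ratio of 2N to 4N nuclear DNA content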
Summary of the method: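 HepG2 cells were exposed to compounds at 0.39–200 uM (ten concentrations, duplicate) in 0.5% v/v DMSO for 24 hr. After formaldehyde fixation and Triton permeabilization, Hoechst 33342-stained nuclei were imaged at 20x; DNA content was quantified, with bidirectional fitting against DMSO.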

[8] = APR_HepG2_StressKinase_1hr: Apredica 1-hour HepG2 Assay for Stress Kinase (AID 2282906); conditions: HepG2 stress kinase (phospho-c-Jun) imaging, actives raise or lower the signal
Summary of the method: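 HepG2 cells dosed 0.39-200 uM (0.5% DMSO) for 1 h, then formaldehyde-fixed. Stress kinase read by phospho-c-Jun immunofluorescence using high-content imaging; bidirectional fit vs DMSO.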

[9] = APR_HepG2_NuclearSize_24hr: Apredica 24-hour HepG2 Assay for Nuclear Size (AID 2282907); conditions: high-content imaging, actives raise or lower the signal
Summary of the method: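 HepG2 human liver cells were exposed for 24 hr to compounds at 0.39–200 uM (ten concentrations, duplicate) in 0.5% v/v DMSO. They were then formaldehyde-fixed, Triton-permeabilized and Hoechst 33342-stained, and nuclear diameter was imaged at 20x. Bidirectional fits were made against DMSO.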

[10] = APR_HepG2_CellLoss_24hr: Apredica 24-hour HepG2 Assay for Cell Loss (AID 2282908); conditions: high-content imaging;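 for AC50: fit in both directions so a hit may be cell loss or gain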
Summary of the method: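 Compounds were tested at 0.39–200 uM in duplicate with 0.5% v/v DMSO final. Cells were then fixed in 3.7% formaldehyde, Hoechst 33342 nuclei were imaged at 20x by HCS, and cell number was fitted bidirectionally against DMSO.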

[11] = APR_HepG2_MitoticArrest_24hr: Apredica 24-hour HepG2 Assay for Mitotic Arrest (AID 2282910); conditions: high-content imaging, actives raise or lower the signal
Summary of the method: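 HepG2 human liver cells were exposed to compounds at 0.39–200 uM (10 concentrations, duplicate) in 0.5% v/v DMSO for 24 hr, then fixed and immunostained for phospho-histone H3 with Hoechst 33342. Mitotic arrest came from HCS fluorescent imaging, fitted bidirectionally against DMSO.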

[12] = APR_HepG2_MitoMembPot_24hr: Apredica 24-hour HepG2 Assay for Mitochondrial Membrane Potential (AID 2282911); conditions: imaging, actives raise or lower the signal
Summary of the method: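 Mitochondrial dye uptake (MitoTracker Red CMXRos, 250 nM, 30 min pre-fixation) in HepG2 after 24 hr compound exposure, 0.39–200 uM; ArrayScan images at 20x, activity fitted in both directions relative to DMSO.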

[13] = APR_HepG2_MitoMass_24hr: Apredica 24-hour HepG2 Assay for Mitochondrial Mass (AID 2282912); conditions: high-content imaging, actives raise or lower the signal
Summary of the method: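 Human HepG2 liver cells were exposed for 24 hr to compounds at 0.39–200 uM (duplicates, 0.5% v/v DMSO final). They were stained live with 250 nM MitoTracker Red CMXRos for 30 min, fixed in 3.7% formaldehyde, and imaged by HCS fluorescence; signals were fitted bidirectionally against DMSO.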

[14] = APR_HepG2_p53Act_24hr: Apredica 24-hour HepG2 Assay for p53 Activation (AID 2282913); conditions: high-content imaging, actives raise or lower the signal;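 note: p53 protein immunofluorescence averaged per cell in HepG2 with Hoechst nuclei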
Summary of the method: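 Following 24 hr dosing of HepG2 at 0.39–200 uM, the cells undergo formaldehyde fixation, Triton permeabilization and multiplexed antibody labeling that includes p53 (Cy5). Signal from the imaging is referenced to DMSO solvent controls.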

[15] = APR_HepG2_CellCycleArrest_72hr: Apredica 72-hour HepG2 Assay for Cell Cycle Arrest (AID 2282914); conditions: high-content imaging, actives raise or lower the signal
Summary of the method: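 Using multiplexed high-content imaging, HepG2 nuclei stained with Hoechst 33342 (2 ug/mL) were analysed for DNA content after fixation and permeabilization. Treatment lasted 72 hr across 0.39–200 uM in duplicate with final DMSO 0.5% v/v; DMSO served as negative control.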

[16] = APR_HepG2_CellLoss_72hr: Apredica 72-hour HepG2 Assay for Cell Loss (AID 2282915); conditions: high-content imaging
Summary of the method: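 HepG2 cells were exposed for 72 hr to compounds at 0.39–200 uM (ten concentrations, duplicate) in 0.5% v/v final DMSO. Nuclei were stained with Hoechst 33342 after 3.7% formaldehyde fixation, imaged at 20x, and counted; fits bidirectional versus DMSO.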

[17] = APR_HepG2_p53Act_1hr: Apredica 1-hour HepG2 Assay for p53 Activation (AID 2282671); conditions: high-content imaging, actives raise or lower the signal
Summary of the method: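 HepG2 cells treated 1 h with compound at 0.39–200 uM (10 concentrations, duplicate) in 0.5% DMSO. Formaldehyde-fixed, permeabilised cells immunostained for p53 with Hoechst 33342; high-content imaging, bidirectional fit versus DMSO.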

[18] = APR_HepG2_P-H2AX_1hr: Apredica 1-hour HepG2 Assay for H2AX Phosphorylation (AID 2282673); conditions: high-content imaging, actives raise or lower the signal
Summary of the method: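 HepG2 dosed 1 hr at 0.39-200 uM (0.5% DMSO final), duplicate. Fixed in 3.7% formaldehyde, Triton permeabilized, immunostained for phospho-histone H2A.x (1:200) with Hoechst 33342; ArrayScan 20x imaging, bidirectional fit vs DMSO.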

[19] = APR_HepG2_MicrotubuleCSK_24hr: Apredica 24-hour HepG2 Assay for Microtubule CSK Stabilty (AID 2282909); conditions: HepG2 microtubule cytoskeleton imaging, actives raise or lower the signal
Summary of the method: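 HepG2 cells exposed 24 h to compounds at 0.39–200 uM (duplicate, 0.5% v/v DMSO final), then fixed, permeabilized and immunostained for alpha-tubulin with Hoechst 33342. Cytoskeleton imaged at 20x; bidirectional fit versus DMSO baseline.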

[20] = APR_HepG2_MitoMembPot_1hr: Apredica 1-hour HepG2 Assay for Mitochondrial Membrane Potential (AID 2282675); conditions: imaging, actives raise or lower the signal
Summary of the method: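 HepG2 cells dosed 1 hour with 0.39–200 uM compound in duplicate, 0.5% DMSO final. MitoTracker Red CMXRos (250 nM, 30 min) loaded before formaldehyde fixation; fluorescence quantified by high-content imaging, bidirectional fitting versus DMSO.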

Measured: AC50

N#CSCSC#N
inactive: [1] | [2] | [3] | [4] | [5] | [6] | [7] | [8] | [9] | [11] | [12] | [13] | [14] | [15] | [16]
active: [10] 13.6 µM

CCc1cccc(C)c1N(C(=O)CCl)C(C)COC (configuration not stated)
inactive: [2] | [3] | [4] | [17] | [5] | [18] | [6] | [7] | [8] | [9] | [10] | [19] | [11] | [13] | [14] | [15]
active: [16] 106 µM

COP(=O)(OC)C(O)C(Cl)(Cl)Cl (configuration not stated)
active: [7] 164 µM | [10] 76.8 µM | [19] 97.7 µM | [11] 103 µM | [15] 184 µM | [16] 100 µM
inactive: [1] | [2] | [3] | [4] | [17] | [18] | [6] | [20] | [8] | [9] | [13] | [14]

CN(C)[C@@H]1C(=O)C(C(N)=O)=C(O)[C@@]2(O)C(=O)C3=C(O)c4c(O)cccc4[C@@](C)(O)[C@H]3[C@H](O)[C@@H]12
inactive: [1] | [2] | [3] | [4] | [5] | [18] | [6] | [7] | [8] | [9] | [10] | [11] | [13] | [15] | [16]

CC(COc1ccc(Oc2ccccc2)cc1)Oc1ccccn1 (configuration not stated)
inactive: [1] | [2] | [3] | [4] | [18] | [6] | [8] | [9] | [10] | [19] | [11] | [13] | [14]
active: [20] 66.9 µM | [7] 77 µM | [12] 65.7 µM | [15] 87 µM | [16] 49.2 µM

CCCCSP(=O)(SCCCC)SCCCC
active: [16] 87.3 µM
inactive: [1] | [2] | [3] | [4] | [5] | [18] | [6] | [20] | [7] | [8] | [9] | [10] | [19] | [11] | [12] | [13] | [14] | [15]

CNc1cnn(-c2cccc(C(F)(F)F)c2)c(=O)c1Cl
inactive: [1] | [2] | [3] | [4] | [5] | [18] | [6] | [7] | [8] | [9] | [10] | [19] | [11] | [13] | [14] | [15] | [16]

CCOP(=O)(NC(C)C)Oc1ccc(SC)c(C)c1 (configuration not stated)
inactive: [1] | [2] | [3] | [4] | [6] | [20] | [7] | [8] | [9] | [10] | [19] | [11] | [13] | [14] | [15]
active: [16] 89.2 µM

CCCCN(CC)c1c([N+](=O)[O-])cc(C(F)(F)F)cc1[N+](=O)[O-]
active: [7] 99.3 µM | [15] 108 µM | [16] 84.6 µM
inactive: [1] | [2] | [3] | [4] | [6] | [8] | [9] | [10] | [11] | [13] | [14]

CCOP(=S)(OCC)Oc1ccc([N+](=O)[O-])cc1
inactive: [1] | [2] | [3] | [4] | [6] | [20] | [7] | [8] | [9] | [10] | [11] | [12] | [13] | [14] | [15] | [16]

CC1(C(=O)Nc2ccc(O)c(Cl)c2Cl)CCCCC1
inactive: [1] | [2] | [3] | [4] | [6] | [20] | [7] | [8] | [9] | [10] | [11] | [13] | [14] | [15]
active: [16] 71.2 µM

CCOP(=S)(OCC)Oc1ccc2c(C)c(Cl)c(=O)oc2c1
active: [11] 114 µM | [16] 49.1 µM
inactive: [1] | [2] | [3] | [4] | [5] | [6] | [7] | [8] | [9] | [10] | [19] | [12] | [13] | [14] | [15]

CC1=NNC(=O)N(/N=C/c2cccnc2)C1
inactive: [1] | [2] | [3] | [4] | [6] | [7] | [8] | [9] | [10] | [19] | [11] | [13] | [14] | [15] | [16]

CC(C1CC1)C(O)(Cn1cncn1)c1ccc(Cl)cc1 (configuration not stated)
inactive: [2] | [3] | [4] | [17] | [5] | [6] | [20] | [7] | [8] | [9] | [10] | [19] | [11] | [12] | [13] | [14] | [15] | [16]

CCOP(=S)(OCC)SCCSCC
inactive: [1] | [2] | [3] | [4] | [6] | [7] | [8] | [9] | [10] | [19] | [11] | [12] | [13] | [14] | [15] | [16]

From PubChem BioAssay (EPA / NIEHS)
